{"source": "PubChem BioAssay AID493240", "about": "(Broad Institute, 2011)", "note": "Among all 1,300 compounds or so, about 270 (21%) were called active. The list is a sample of the results. Potency and affinity values are given separately. A number with no mark means an inactive call. The rule behind the calls is not given here.", "data": [{"experiment": "SK-MEL-5 parental cell viability loss, dose response, orthogonal assay for MITF inhibitor project, CellTiter-Glo, cherry-picked, set 3 (AID 493240)", "settings": "SK-MEL-5 viability, ATP luminescence (CellTiter-Glo), 24 h; series mostly up to 35 µM; activity change, negative = viability loss: at the top concentration", "units": {"activity change, negative = viability loss": "%"}, "values": [{"smiles": "COCC(C)Nc1ncnc2c1cnn2-c1ccc(Cl)cc1", "note": "(stereo not given)", "activity change, negative = viability loss": -19.2}, {"smiles": "CC1CCCC(C)N1CCCNC(=O)c1cc2c(s1)-c1ccccc1OC2", "note": "(stereo not given)", "activity change, negative = viability loss": -37.3}, {"smiles": "C=CCn1c(C)cc(C(=O)CN2C(=O)c3ccccc3S2(=O)=O)c1C", "activity change, negative = viability loss": 11}, {"smiles": "N#C/C(=C\\c1c[nH]c2ccccc12)C(=O)NC1CC1", "activity change, negative = viability loss": 7.49}, {"smiles": "COc1cccc(N2CCN(C(=O)c3ccc(CS(=O)c4ccccc4Cl)o3)CC2)c1", "note": "(stereo not given)", "activity change, negative = viability loss": -4.04}, {"smiles": "C=C1C(=O)C2=CC1CCC(=O)C1(C)CCC(OC(C)=O)C(C)(C)C1CC2O", "note": "(stereo not given)", "activity change, negative = viability loss": -28.8}, {"smiles": "O=C(CCCc1ccccc1)N1CCN(C2CCCCC2)CC1", "activity change, negative = viability loss": 7.11}, {"smiles": "NC(=O)c1ccccc1NC(=O)/C=C/c1cccc(Cl)c1", "activity change, negative = viability loss": 11.7}, {"smiles": "CC(C)C(=O)Nc1ccc2nn(-c3ccc(F)cc3)nc2c1", "activity change, negative = viability loss": -0.986}, {"smiles": "Cc1cc(/C(N)=N/OC(=O)c2ccc(Cl)cc2)no1", "activity change, negative = viability loss": -18.9}, {"smiles": "COc1ccccc1OCCN1CSC(=S)N(C)C1", "activity change, negative = viability loss": -15.7}, {"smiles": "CC(=O)CSc1ccc(-c2nc3cc(C)c(C)cc3[nH]2)cn1", "activity change, negative = viability loss": -37.4}, {"smiles": "Cc1[nH]n(-c2ccccc2)c(=O)c1N=Nc1cccc(C(=O)O)c1", "activity change, negative = viability loss": -11.8}, {"smiles": "CCOc1ccc(/C=C2\\SC(=S)N(CCC(=O)O)C2=O)cc1", "activity change, negative = viability loss": 0.219}, {"smiles": "CC(=O)c1cccc(NC(=O)/C=C/c2ccc([N+](=O)[O-])s2)c1", "activity change, negative = viability loss": -10.7}, {"smiles": "COc1ccccc1-c1nnc(-c2ccc(C)cc2)o1", "activity change, negative = viability loss": -16.4}, {"smiles": "COc1ccccc1-c1nc(-c2ccc(C)nc2OC)no1", "activity change, negative = viability loss": -15.3}, {"smiles": "O=C(O)c1ccc(N/N=C/c2ccc(OC(=O)c3cccc(Cl)c3)cc2)cc1", "activity change, negative = viability loss": -5.62}, {"smiles": "CC(C)C(=O)N1CCN(c2ccc(NC(=O)c3ccc([N+](=O)[O-])o3)cc2Cl)CC1", "activity change, negative = viability loss": -41.7}, {"smiles": "Cc1cccc(NC(=O)c2ccc([N+](=O)[O-])o2)c1C", "activity change, negative = viability loss": -14.7}, {"smiles": "CN1CCN(c2ccc(NC(=O)c3ccc([N+](=O)[O-])o3)cc2Cl)CC1", "activity change, negative = viability loss": -18}, {"smiles": "CCC(=O)N1CCN(c2ccc(Cl)cc2NC(=O)c2ccc([N+](=O)[O-])o2)CC1", "activity change, negative = viability loss": -1.93}, {"smiles": "CCCC(=O)N1CCN(c2ccc(NC(=O)c3ccc([N+](=O)[O-])o3)cc2Cl)CC1", "activity change, negative = viability loss": -25.5}, {"smiles": "O=C(Nc1ccccc1N1CCOCC1)c1ccc([N+](=O)[O-])o1", "activity change, negative = viability loss": -14.6}, {"smiles": "CCn1c(=O)c([N+](=O)[O-])c(Cl)c2ccccc21", "activity change, negative = viability loss": -28.7}, {"smiles": "CC(=O)N/C(N)=N/c1nc(=O)c2ccccc2s1", "activity change, negative = viability loss": -6.17}, {"smiles": "COc1ccc(C(=O)/C=C(\\C)Nc2ccc3c(c2)OCO3)cc1", "activity change, negative = viability loss": -19.4}, {"smiles": "Clc1nccnc1N/N=C/c1ccc(Br)cc1", "activity change, negative = viability loss": -42.9}, {"smiles": "COc1cc(/C=C/C(=O)N2CCC=CC2=O)cc(OC)c1OC", "activity change, negative = viability loss": -45.6}, {"smiles": "CCOc1cc(NC(=O)CCl)c(OCC)cc1NC(=O)CCl", "activity change, negative = viability loss": -12.5}, {"smiles": "CC(=O)Nc1cccc(-c2nnc(-c3ccccc3)o2)c1", "activity change, negative = viability loss": -2.04}, {"smiles": "Cc1c(C#N)c(NC(=O)CCl)n(Cc2ccccc2)c1C", "activity change, negative = viability loss": -7.66}, {"smiles": "Cc1ccc(C(=O)Nc2cnc3ccccc3c2)cc1", "activity change, negative = viability loss": -22.4}, {"smiles": "O=C(CCl)Nc1cccc(Oc2ccccc2)c1", "activity change, negative = viability loss": -21.8}, {"smiles": "O=C(O)CSCC(=O)Nc1ccc(C2CCCCC2)cc1", "activity change, negative = viability loss": -2.59}]}]}
